Bioassay records deposited in PubChem by National Center for Advancing Translational Sciences (NCATS).
Shown are actives, neighbours in structure and some others; about 7.9% of the full set was active somewhere.
FMDV antiviral: blocks foot and mouth disease virus; FMDV antiviral cell-based qHTS; Potency, µM (series often up to 57.9 µM), most hits filed as inhibitors; hit rate 1.2% among 410,000; calls by dose curve; tested in HEK293T cells; also: read-out not given here; nearly all actives have a fitted effect of over 45% in size
HCMV antiviral: human cytomegalovirus inhibition | HFF cells, HCMV-luciferase reporter, 72 h; stronger effect = lower value | activity change, negative = inhibition, % at 57.5 µM | hit rate 4.5% among 410,000 | AID 1259415; in the data active = activity change below about -60%; inconclusive = no clear call, values can overlap the other calls; inactive = above about -39%
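Cell-based, HFFs, 1000 cells/well, 16 h 37C; cpds in DMSO + HCMV-luc, MOI 1 PFU/cell; 72 h 37C; OneGlo luminescence after 5 min RT; norm. to buffer vs Salinomycin 10uM.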
Marburg entry inh: blocks Marburg virus binding to or entry into cells; Marburg virus pseudotyped entry inhibition, cell reporter; Potency, µM (top dose mostly 37.8 µM), hits mostly inhibitors; hit rate 1.8% among 300,000; calls by dose curve; tested in HEK293 cells
LASV entry inh: blocks Lassa virus binding to or entry into cells | Lassa virus pseudotype entry inhibition, cell reporter | Potency, µM (highest dose often 37.9 µM), most hits filed as inhibitors | hit rate 1.2% among 300,000 | AID 540256; calls by dose curve; tested in HEK293 cells; also: nearly all actives have a fitted effect of over 50% in size
HCV inhibitor: blocks hepatitis C virus; AID 651820; Potency, µM (doses to about 41.8 µM), actives largely listed as inhibitors; Huh7.5.1 HCVcc-Cre infection, luciferase reporter, 44 h; hit rate 3.4% among 340,000; active = well fitted inhibition curve with a large enough effect; inconclusive = small, poorly fitted or top-dose-only effect, or another doubt; inactive = no such curve, though single readings can be large or run the other way
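1,000 cells/well; 4 h culture; + compound; + HCVcc-Cre (~0.5 moi); 44 h; luciferase substrate, RT 15 min; read 15 sec.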
Numbers stand for hits; ! = repeats disagree.

How did O=Cc1ccccc1OCCN1CCCC1=O do in these assays?
FMDV antiviral: inactive; HCMV antiviral: -63; HCV inhibitor: inactive

Results for CCOc1ccccc1CNCc1c(C(=O)O)n(Cc2ccccc2)c2cc(OC)ccc12 ?
FMDV antiviral: inactive; HCMV antiviral: inactive; LASV entry inh: inactive

How did CSc1ccc(C(=O)C2CCCN(C(=O)c3cc4cc(F)ccc4[nH]3)C2)cc1 (stereo not drawn) do in these assays?
FMDV antiviral: inactive; HCMV antiviral: inactive; Marburg entry inh: inactive; LASV entry inh: inactive; HCV inhibitor: inconclusive

What do the screens show for `CC1(C(=O)NCc2cccnc2)CCC(=O)N1CCc1ccccc1` (stereo not drawn)?
FMDV antiviral: inactive; HCMV antiviral: -96.8; HCV inhibitor: inactive

How did Cc1ccc2c(C)c(C(=O)N3CCN(Cc4ccc5c(c4)OCO5)CC3)oc2c1C do in these assays?
FMDV antiviral: inactive; HCMV antiviral: inactive; Marburg entry inh: inactive; LASV entry inh: inactive; HCV inhibitor: 11µM

What do the screens show for `Oc1c(Cl)cc(Cl)c2cccnc12`?
FMDV antiviral: inconclusive; HCMV antiviral: -99; HCV inhibitor: inactive

How did C=CCNC(=S)NNC(=O)COc1ccc(Br)cc1 do in these assays?
FMDV antiviral: inactive; HCMV antiviral: -61; Marburg entry inh: inactive; LASV entry inh: inactive; HCV inhibitor: inactive

What do the screens show for `O=C(Cn1ncc(Cl)c(Cl)c1=O)c1ccc2c(c1)OCCO2`?
FMDV antiviral: inconclusive; HCMV antiviral: -81.1; Marburg entry inh: inconclusive; LASV entry inh: 12.6µM; HCV inhibitor: 2µM

Results for C[C@@H]1/C(=N/O)CC2C[C@@H]1C2(C)C ?
FMDV antiviral: inactive

How did CN(C)CCOC1c2ccccc2CSc2ccccc21 (stereo not drawn) do in these assays?
FMDV antiviral: inactive; HCMV antiviral: inactive; Marburg entry inh: inconclusive; LASV entry inh: inactive; HCV inhibitor: inactive

How did CCn1nc(C)c(/C=N/NC(=S)Nc2ccc(Cl)cc2Cl)c1C do in these assays?
FMDV antiviral: inactive; HCMV antiviral: -103.2; Marburg entry inh: inactive; LASV entry inh: inactive; HCV inhibitor: inconclusive

What do the screens show for `O=C(CSc1nnc2ccccn12)NCc1ccc2c(c1)OCO2`?
FMDV antiviral: inactive; HCMV antiviral: -79; HCV inhibitor: inactive

Results for Cc1c(Cl)cccc1NC(=O)Nc1ccc(C(N)=O)cc1 ?
FMDV antiviral: inactive; HCMV antiviral: inactive; Marburg entry inh: inactive; LASV entry inh: inactive; HCV inhibitor: inactive

What do the screens show for `O=c1[nH]c(SCc2nc3c(cnn3-c3ccccc3)c(=O)[nH]2)nc2ccccc12`?
FMDV antiviral: inactive; HCMV antiviral: -92; Marburg entry inh: 1µM; LASV entry inh: 0.71µM; HCV inhibitor: inconclusive

How did Cc1ccc(Cl)cc1N1CCN(C(=O)Cn2ncn3cccc3c2=O)CC1 do in these assays?
FMDV antiviral: inconclusive; HCMV antiviral: -76; HCV inhibitor: inactive

What do the screens show for `O=S(=O)(c1ccccc1)N1CCC2(CCN(c3ccc(-c4ccccc4)cc3)CC2)CC1`?
FMDV antiviral: inactive

What do the screens show for `COc1cccc(-n2c(=O)c3sccc3n(Cc3cc(=O)n4cc(Cl)ccc4n3)c2=O)c1`?
FMDV antiviral: inactive; HCMV antiviral: inactive; Marburg entry inh: inconclusive; LASV entry inh: inactive

What do the screens show for `COc1ccc(/C=C/C(=O)c2ccc(NC(=O)c3cccs3)cc2)cc1OC`?
FMDV antiviral: inactive; HCMV antiviral: inactive; Marburg entry inh: inconclusive; LASV entry inh: inconclusive; HCV inhibitor: 10µM

What do the screens show for `COc1cc(NC(=O)c2cccs2)c(OC)cc1NC(=O)c1cccs1`?
FMDV antiviral: inactive; Marburg entry inh: inconclusive; LASV entry inh: inactive; HCV inhibitor: inactive

How did C=CCn1c(SCC(=O)Nc2ccccc2C)nc(O)cc1=O do in these assays?
FMDV antiviral: inactive; HCMV antiviral: inactive; Marburg entry inh: inactive; LASV entry inh: inactive; HCV inhibitor: inactive

What do the screens show for `COC(=O)c1cccc(NC(=O)CSc2nncn2-c2ccccn2)c1`?
FMDV antiviral: inactive; HCMV antiviral: inactive; Marburg entry inh: inconclusive; HCV inhibitor: inactive

What do the screens show for `C/C(=N\N=C1\NC(=O)C(Cc2ccccc2)S1)c1ccccc1` (stereo not drawn)?
FMDV antiviral: inactive; HCMV antiviral: inactive; Marburg entry inh: inactive; LASV entry inh: 2.31µM; HCV inhibitor: inactive

Results for COCCn1c(SCC(=O)Nc2ccc(C(N)=O)cc2)nc2c([nH]c3ccccc32)c1=O ?
FMDV antiviral: inactive; HCMV antiviral: inactive; Marburg entry inh: inactive; LASV entry inh: inactive; HCV inhibitor: inactive

What do the screens show for `COc1ncc2nc(-c3cc(F)cc(F)c3)c(=O)n(CCC#N)c2n1`?
FMDV antiviral: inactive

What do the screens show for `CCCCCc1ccc(CC(=O)Nn2c(C)nc3ccccc3c2=O)cc1`?
HCMV antiviral: -69; Marburg entry inh: inactive; LASV entry inh: inactive; HCV inhibitor: inconclusive

What do the screens show for `CCN1CCN(c2cc(C)c3cc(NC(=O)/C=C/c4cccc(OC)c4OC)ccc3n2)CC1`?
FMDV antiviral: inactive; HCMV antiviral: -99.7; Marburg entry inh: 7.08µM; LASV entry inh: inconclusive

Results for COc1ccc(C(=O)Nc2ccc(C(=O)OCC(=O)c3ccccc3)cc2)cc1 ?
FMDV antiviral: inactive; HCMV antiviral: inactive; Marburg entry inh: inconclusive; LASV entry inh: inconclusive; HCV inhibitor: inactive

Results for COc1ccc(C(=O)Nc2ccc(C(=O)c3ccccc3)cc2)cc1 ?
FMDV antiviral: inconclusive; HCMV antiviral: inconclusive; Marburg entry inh: inactive; LASV entry inh: inactive; HCV inhibitor: inconclusive

How did Cc1[nH]c2ccccc2c1C(=O)C(=O)N1CCCc2ccccc21 do in these assays?
FMDV antiviral: inactive; HCMV antiviral: inactive; Marburg entry inh: inconclusive; LASV entry inh: inactive; HCV inhibitor: inactive

How did CC(C)c1ccc(NC(=O)CCS(=O)(=O)c2ccc3c(c2)CC(=O)N3C)cc1 do in these assays?
FMDV antiviral: inactive; HCMV antiviral: inactive; LASV entry inh: inactive

Results for CCn1c(SCC(=O)c2[nH]c(C)c(C(C)=O)c2C)nnc1-c1ccccc1 ?
FMDV antiviral: 25.1µM; HCMV antiviral: inactive; Marburg entry inh: inconclusive; LASV entry inh: inactive; HCV inhibitor: 5.62µM

Results for Cc1nc2ccccc2cc1OCc1ccccc1 ?
FMDV antiviral: inactive; HCMV antiviral: -93.1; Marburg entry inh: inactive; LASV entry inh: inactive; HCV inhibitor: 10µM

Results for Cc1ccc(CSCCNC(=O)c2ccc(N(C)S(=O)(=O)c3ccccc3)cc2)cc1 ?
FMDV antiviral: inactive; HCMV antiviral: inactive; Marburg entry inh: inconclusive; LASV entry inh: inconclusive; HCV inhibitor: 11µM

Results for Cc1oc2c(C)c3oc(=O)c(CCC(=O)N4CCCCC4)c(C)c3cc2c1C ?
FMDV antiviral: inactive; HCMV antiviral: inconclusive; Marburg entry inh: inactive; LASV entry inh: inactive
